Out of some 5,500 compounds screened, about 2,000 (36%) were called active. Another 18% or so got no clear call; they are omitted. The list shows a part of the results. Values without a mark were called inactive. Rule as the data show it: active = normalized growth mostly below about 0.91 (no sharp cut-off); inconclusive = no clear call, values can overlap the other calls; inactive = mostly above about 0.92.
Test: chemical genetic growth profiling, strain panel (AID 1159580);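 also: tested at 20 µM; growth read once vehicle control cultures reached saturation at 30 °C; 1 = growth at the plate median or of vehicle wells; lower values mean less growth of the strain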
Conditions: S. cerevisiae deletion strains, growth OD
[1] = locus YGR078C, strain PAC10, active compounds read low
[2] = locus YHR030C, strain SLT2, active compounds read low
[3] = locus YMR263W, strain SAP30, active compounds read low
[4] = locus YNL153C, strain GIM3, active compounds read low

Q: With `CC(=O)c1ccc(S(=O)(=O)NC(=O)NC2CCCCC2)cc1` as the compound, how does the normalized growth (locus YAL040C, strain CLN3, active compounds read low) read?
A: 1.06

Q: And the normalized growth (locus YER002W, strain NOP16, active compounds read low)?
A: 0.998

Q: What about the normalized growth [1] of the same compound?
A: 0.99

Q: And the normalized growth [2]?
A: 0.959

Q: And the normalized growth (locus YHR079C, strain IRE1, active compounds read low)?
A: 0.963

Q: What about the normalized growth (locus YJL095W, strain BCK1, active compounds read low) of the same compound?
A: 1.02

Q: What about the normalized growth (locus YJR066W, strain TOR1, active compounds read low) of the same compound?
A: 0.918

Q: And the normalized growth (locus YLR113W, strain HOG1, active compounds read low)?
A: 0.995

Q: And the normalized growth [3]?
A: 0.987

Q: And the normalized growth [4]?
A: 0.95

Q: What about the normalized growth (locus YNL175C, strain NOP13, active compounds read low) of the same compound?
A: 0.983

Q: What about the normalized growth (locus YNL183C, strain NPR1, active compounds read low) of the same compound?
A: 0.937

Q: What about the normalized growth (locus YNL197C, strain WHI3, active compounds read low) of the same compound?
A: 0.986

Q: And the normalized growth (locus YNL224C, strain SQS1, active compounds read low)?
A: 1.01

Q: What about the normalized growth (locus YOR083W, strain WHI5 (second series), active compounds read low) of the same compound?
A: 1

Q: And the normalized growth (locus YOR231W, strain MKK1, active compounds read low)?
A: 0.967

Q: What about the normalized growth (locus YPL256C, strain CLN2, active compounds read low) of the same compound?
A: 0.965

Q: Which results are given for `CCOC(=O)/C(C#N)=C/N=C(N/N=C\c1c(Cl)cccc1Cl)SC`?
A: normalized growth (locus YAL013W, strain DEP1, active compounds read low): 0.98; normalized growth (locus YBR229C, strain ROT2, active compounds read low): 1.02; normalized growth (locus YCL061C, strain MRC1, active compounds read low): 1.06; normalized growth (locus YDL101C, strain DUN1, active compounds read low): 1.04; normalized growth (locus YDR150W, strain NUM1, active compounds read low): 1.03; normalized growth (locus YEL061C, strain CIN8, active compounds read low): 0.8 (active); normalized growth [1]: 0.996; normalized growth [2]: 0.687 (active); normalized growth (locus YHR087W, strain rtc3, active compounds read low): 1.01; normalized growth (locus YJL187C, strain SWE1, active compounds read low): 0.998; normalized growth (locus YJR043C, strain POL32, active compounds read low): 1.04; normalized growth (locus YJR075W, strain HOC1, active compounds read low): 1.02; normalized growth (locus YKL190W, strain CNB1, active compounds read low): 0.926 (active); normalized growth (locus YLR039C, strain RIC1, active compounds read low): 0.771 (active); normalized growth (locus YLR058C, strain SHM2 (second series), active compounds read low): 0.989; normalized growth (locus YLR085C, strain ARP6, active compounds read low): 0.845; normalized growth (locus YLR262C, strain YPT6, active compounds read low): 0.796 (active); normalized growth (locus YML094W, strain GIM5, active compounds read low): 0.901; normalized growth (locus YMR219W, strain ESC1, active compounds read low): 1.01; normalized growth [3]: 1.01; normalized growth (locus YMR307W, strain GAS1, active compounds read low): 0.799; normalized growth [4]: 1.03; normalized growth (locus YNL298W, strain CLA4 (second series), active compounds read low): 0.795 (active); normalized growth (locus YNL322C, strain KRE1, active compounds read low): 0.968; normalized growth (locus YNR030W, strain Alg12, active compounds read low): 0.863 (active); normalized growth (locus YPL055C, strain LGE1, active compounds read low): 0.956; normalized growth (locus YPL241C, strain CIN2, active compounds read low): 0.764 (active); normalized growth (locus YPR135W, strain CTF4, active compounds read low): 0.795

Reference: PubChem BioAssay AID1159580 (chemical genetic matrix, 2015)
